What all share (experiment): DAPPL (digital affinity profiling via proximity ligation, sequencing); 10 mM Tris-HCl pH 7.5, 50 mM NaCl, 1 mM DTT, 4% glycerol, room temperature, 30 min; GST-TFs on glutathione beads, 16-mer random dsDNA library, 0.1% formaldehyde crosslink after washing; high values mean tight binding
In assay [1] the target is T1, FLI1 (Homo sapiens, UniProt Q01543 1-452).
T1 sequence: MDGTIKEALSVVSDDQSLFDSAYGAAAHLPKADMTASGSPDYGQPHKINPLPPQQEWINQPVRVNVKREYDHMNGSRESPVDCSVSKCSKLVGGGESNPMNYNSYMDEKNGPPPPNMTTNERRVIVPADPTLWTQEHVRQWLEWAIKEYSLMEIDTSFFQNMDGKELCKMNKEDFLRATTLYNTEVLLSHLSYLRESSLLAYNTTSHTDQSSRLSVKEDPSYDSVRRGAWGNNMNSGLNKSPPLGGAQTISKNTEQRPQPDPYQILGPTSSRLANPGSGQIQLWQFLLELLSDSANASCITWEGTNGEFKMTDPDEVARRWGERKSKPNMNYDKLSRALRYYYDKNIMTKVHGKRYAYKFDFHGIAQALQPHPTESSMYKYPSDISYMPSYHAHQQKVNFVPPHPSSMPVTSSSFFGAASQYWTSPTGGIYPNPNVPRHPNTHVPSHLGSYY
Particulars: protein: recombinant; tags: N-terminal GST; dsDNA, one strand shown. The gist of the method: (§1)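 Yeast served to express human transcription factors as GST fusions, which were then captured on glutathione beads and labelled with DNA barcodes. Pooled with a tag-only sample, they were incubated with 200 nmole of a 16-mer random double-stranded DNA library for 30 min at room temperature in Tris/NaCl/DTT/glycerol buffer, washed, crosslinked with 0.1% formaldehyde, ligated by proximity, amplified by PCR and sequenced. Dividing each hexamer's read frequency for a factor by its frequency for the tag-only sample gives the binding signal.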

Assay [2] addresses T2, ELK1 (Homo sapiens, UniProt P19419 1-428).
T2 sequence: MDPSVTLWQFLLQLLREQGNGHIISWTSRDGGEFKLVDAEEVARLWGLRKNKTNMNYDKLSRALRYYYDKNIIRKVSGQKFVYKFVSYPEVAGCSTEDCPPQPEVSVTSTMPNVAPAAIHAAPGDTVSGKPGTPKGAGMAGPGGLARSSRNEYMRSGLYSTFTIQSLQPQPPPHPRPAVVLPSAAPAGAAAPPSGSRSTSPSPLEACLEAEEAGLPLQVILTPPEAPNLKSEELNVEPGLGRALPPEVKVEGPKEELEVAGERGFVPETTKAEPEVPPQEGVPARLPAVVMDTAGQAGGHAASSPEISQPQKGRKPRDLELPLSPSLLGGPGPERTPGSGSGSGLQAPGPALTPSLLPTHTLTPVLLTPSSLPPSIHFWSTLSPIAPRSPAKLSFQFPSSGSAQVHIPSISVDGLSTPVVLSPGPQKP
Particulars: protein: recombinant; tags: N-terminal GST; dsDNA, one strand shown. The essentials:
as §1

The target of assay [3] is T3, GABPA (Homo sapiens, UniProt Q06546 1-454).
T3 sequence: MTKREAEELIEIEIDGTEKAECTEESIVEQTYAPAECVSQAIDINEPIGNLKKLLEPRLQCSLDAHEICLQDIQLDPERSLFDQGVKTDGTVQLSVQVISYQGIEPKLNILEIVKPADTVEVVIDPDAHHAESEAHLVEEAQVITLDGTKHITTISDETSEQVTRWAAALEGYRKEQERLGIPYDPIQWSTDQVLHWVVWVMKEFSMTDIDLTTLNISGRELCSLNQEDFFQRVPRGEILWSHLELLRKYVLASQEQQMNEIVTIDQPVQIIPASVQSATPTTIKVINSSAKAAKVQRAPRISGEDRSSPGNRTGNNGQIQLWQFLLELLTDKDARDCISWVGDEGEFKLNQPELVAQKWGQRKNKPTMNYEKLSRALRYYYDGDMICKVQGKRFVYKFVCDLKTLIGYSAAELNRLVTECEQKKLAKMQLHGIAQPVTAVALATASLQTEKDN
Particulars: protein: recombinant; tags: N-terminal GST; dsDNA, one strand shown. The gist of the method:
as §1

For assay [4], the target named is T4, ERG (Homo sapiens, UniProt P11308 1-479).
T4 sequence: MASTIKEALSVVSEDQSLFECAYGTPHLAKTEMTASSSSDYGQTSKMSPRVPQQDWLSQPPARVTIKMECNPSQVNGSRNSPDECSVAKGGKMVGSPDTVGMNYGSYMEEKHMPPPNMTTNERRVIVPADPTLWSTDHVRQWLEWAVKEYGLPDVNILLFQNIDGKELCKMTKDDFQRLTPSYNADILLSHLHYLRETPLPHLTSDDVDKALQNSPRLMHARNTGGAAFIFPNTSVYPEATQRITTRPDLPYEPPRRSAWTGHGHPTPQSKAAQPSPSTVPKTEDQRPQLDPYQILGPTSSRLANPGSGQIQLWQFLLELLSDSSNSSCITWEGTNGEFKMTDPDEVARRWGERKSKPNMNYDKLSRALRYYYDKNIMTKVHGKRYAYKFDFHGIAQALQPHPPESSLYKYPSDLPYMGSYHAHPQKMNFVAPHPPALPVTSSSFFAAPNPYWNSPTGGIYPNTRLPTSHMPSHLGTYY
Particulars: protein: recombinant; tags: N-terminal GST; dsDNA, one strand shown. The gist of the method:
as §1

Assay [5] addresses ELF1 (Homo sapiens, UniProt P32519 1-619). Particulars: protein: recombinant; tags: N-terminal GST; dsDNA, one strand shown. The gist of the method:
as §1

For assay [6], the target named is T5, EHF (Homo sapiens, UniProt Q9NZC4 1-300).
T5 sequence: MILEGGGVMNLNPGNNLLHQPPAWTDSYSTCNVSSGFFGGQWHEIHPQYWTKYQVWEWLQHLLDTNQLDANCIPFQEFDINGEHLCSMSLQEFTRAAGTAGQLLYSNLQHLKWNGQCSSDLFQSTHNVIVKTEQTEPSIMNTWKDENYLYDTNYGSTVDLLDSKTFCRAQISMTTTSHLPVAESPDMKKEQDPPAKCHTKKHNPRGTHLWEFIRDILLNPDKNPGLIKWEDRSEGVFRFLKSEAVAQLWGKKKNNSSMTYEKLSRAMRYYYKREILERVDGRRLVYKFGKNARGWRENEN
Particulars: protein: recombinant; tags: N-terminal GST; dsDNA, one strand shown. The essentials:
as §1

Assay [7] deals with SPI1 (Homo sapiens, UniProt P17947 1-270). Particulars: protein: recombinant; tags: N-terminal GST; dsDNA, one strand shown. The essentials:
as §1

Assay [8] concerns the target SPIB (Homo sapiens, UniProt Q01892 1-262). Particulars: protein: recombinant; tags: N-terminal GST; dsDNA, one strand shown. The gist of the method: as §1
The target of assay [9] is T6, ELK3 (Homo sapiens, UniProt P41970 1-407).
T6 sequence: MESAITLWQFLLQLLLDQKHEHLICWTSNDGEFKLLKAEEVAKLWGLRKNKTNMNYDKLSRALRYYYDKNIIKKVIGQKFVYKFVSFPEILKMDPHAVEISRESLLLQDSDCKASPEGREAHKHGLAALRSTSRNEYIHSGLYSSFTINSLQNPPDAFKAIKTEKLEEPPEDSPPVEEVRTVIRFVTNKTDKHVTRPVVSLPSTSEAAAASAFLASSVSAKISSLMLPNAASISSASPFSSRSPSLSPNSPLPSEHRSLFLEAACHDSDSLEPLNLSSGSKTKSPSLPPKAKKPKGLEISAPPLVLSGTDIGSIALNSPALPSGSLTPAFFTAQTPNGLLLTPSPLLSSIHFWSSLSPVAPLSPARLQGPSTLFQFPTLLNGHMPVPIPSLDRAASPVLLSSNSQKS
Particulars: protein: recombinant; tags: N-terminal GST; dsDNA, one strand shown. The gist of the method: as §1

In assay [10] the target is T7, FEV (Homo sapiens, UniProt Q99581 1-238).
T7 sequence: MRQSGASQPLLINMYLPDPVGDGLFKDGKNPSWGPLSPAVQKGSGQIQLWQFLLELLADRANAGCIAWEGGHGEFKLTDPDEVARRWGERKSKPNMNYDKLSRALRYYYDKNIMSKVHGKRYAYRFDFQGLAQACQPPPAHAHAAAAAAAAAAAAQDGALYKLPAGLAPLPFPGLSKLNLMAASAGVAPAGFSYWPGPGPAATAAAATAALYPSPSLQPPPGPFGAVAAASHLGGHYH
Particulars: protein: recombinant; tags: N-terminal GST; dsDNA, one strand shown. The essentials:
as §1

The target in assay [11] is ETV5 (Homo sapiens, UniProt P41161 1-510). Particulars: protein: recombinant; tags: N-terminal GST; dsDNA, one strand shown. The gist of the method: as §1
Sequence of ETV5 (P41161 whole entry): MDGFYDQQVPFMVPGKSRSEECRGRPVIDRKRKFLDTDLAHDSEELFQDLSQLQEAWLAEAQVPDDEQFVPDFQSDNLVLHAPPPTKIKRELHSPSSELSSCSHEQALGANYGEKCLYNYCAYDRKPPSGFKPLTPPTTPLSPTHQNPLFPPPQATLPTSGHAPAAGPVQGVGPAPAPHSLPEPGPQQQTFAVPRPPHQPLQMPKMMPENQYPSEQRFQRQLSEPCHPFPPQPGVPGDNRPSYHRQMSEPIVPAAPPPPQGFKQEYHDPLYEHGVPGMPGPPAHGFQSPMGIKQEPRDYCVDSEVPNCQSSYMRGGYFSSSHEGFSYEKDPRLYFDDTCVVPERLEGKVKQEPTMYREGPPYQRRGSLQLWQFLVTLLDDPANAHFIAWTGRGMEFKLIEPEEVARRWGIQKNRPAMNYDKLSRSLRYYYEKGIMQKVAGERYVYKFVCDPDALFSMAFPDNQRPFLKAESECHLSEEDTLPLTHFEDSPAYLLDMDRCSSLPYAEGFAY
Assay [12] concerns the target HSF1 (Homo sapiens, UniProt Q00613 1-529). Particulars: protein: recombinant; tags: N-terminal GST; chain copies: 3; dsDNA, one strand shown. The essentials:
as §1

Assay [13] addresses T8, SPIC (Homo sapiens, UniProt Q8N5J4 1-248).
T8 sequence: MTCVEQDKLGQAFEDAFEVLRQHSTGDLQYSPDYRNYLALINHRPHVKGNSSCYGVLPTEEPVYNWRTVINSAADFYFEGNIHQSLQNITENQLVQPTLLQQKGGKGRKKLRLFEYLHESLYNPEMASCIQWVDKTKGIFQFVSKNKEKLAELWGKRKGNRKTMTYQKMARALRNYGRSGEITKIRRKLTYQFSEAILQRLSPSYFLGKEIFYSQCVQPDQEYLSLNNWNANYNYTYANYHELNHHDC
Particulars: protein: recombinant; tags: N-terminal GST; dsDNA, one strand shown. The essentials:
as §1

In assay [14] the target is ELF4 (Homo sapiens, UniProt Q99607 1-663). Particulars: protein: recombinant; tags: N-terminal GST; dsDNA, one strand shown. The gist of the method: as §1
Sequence of ELF4 (Q99607 whole entry): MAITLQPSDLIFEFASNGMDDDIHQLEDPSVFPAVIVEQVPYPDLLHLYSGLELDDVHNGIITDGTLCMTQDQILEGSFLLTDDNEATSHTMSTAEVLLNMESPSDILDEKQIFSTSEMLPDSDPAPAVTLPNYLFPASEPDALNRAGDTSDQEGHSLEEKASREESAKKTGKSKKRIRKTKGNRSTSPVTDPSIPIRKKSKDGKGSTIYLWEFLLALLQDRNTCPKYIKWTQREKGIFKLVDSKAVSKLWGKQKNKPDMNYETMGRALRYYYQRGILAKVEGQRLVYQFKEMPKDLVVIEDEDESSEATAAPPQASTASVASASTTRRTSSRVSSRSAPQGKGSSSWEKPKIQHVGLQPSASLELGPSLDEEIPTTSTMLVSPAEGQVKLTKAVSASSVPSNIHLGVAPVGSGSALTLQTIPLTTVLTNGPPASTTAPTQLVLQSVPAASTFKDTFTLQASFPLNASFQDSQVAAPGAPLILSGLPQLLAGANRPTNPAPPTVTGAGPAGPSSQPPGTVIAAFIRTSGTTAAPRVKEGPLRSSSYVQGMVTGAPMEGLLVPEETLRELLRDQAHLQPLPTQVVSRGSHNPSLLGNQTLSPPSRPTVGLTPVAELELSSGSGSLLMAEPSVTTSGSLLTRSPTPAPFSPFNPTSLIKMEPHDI
Assay [15] concerns the target T9, ELK4 (Homo sapiens, UniProt P28324-2 1-405).
T9 sequence: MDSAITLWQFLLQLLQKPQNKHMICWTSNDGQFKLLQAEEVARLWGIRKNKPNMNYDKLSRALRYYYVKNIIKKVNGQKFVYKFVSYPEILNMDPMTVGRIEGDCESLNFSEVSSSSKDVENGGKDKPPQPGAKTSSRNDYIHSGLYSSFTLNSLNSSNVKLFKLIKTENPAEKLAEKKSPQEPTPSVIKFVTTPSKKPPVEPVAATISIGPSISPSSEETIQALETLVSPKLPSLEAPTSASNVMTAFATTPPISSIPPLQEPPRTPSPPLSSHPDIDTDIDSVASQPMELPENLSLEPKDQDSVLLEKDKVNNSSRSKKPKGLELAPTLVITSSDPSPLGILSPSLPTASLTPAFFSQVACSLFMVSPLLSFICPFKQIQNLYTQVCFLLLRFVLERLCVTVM
Particulars: protein: recombinant; tags: N-terminal GST; dsDNA, one strand shown. The essentials: as §1

For assay [16], the target named is T10, ETV2 (Homo sapiens, UniProt O00321 1-342).
T10 sequence: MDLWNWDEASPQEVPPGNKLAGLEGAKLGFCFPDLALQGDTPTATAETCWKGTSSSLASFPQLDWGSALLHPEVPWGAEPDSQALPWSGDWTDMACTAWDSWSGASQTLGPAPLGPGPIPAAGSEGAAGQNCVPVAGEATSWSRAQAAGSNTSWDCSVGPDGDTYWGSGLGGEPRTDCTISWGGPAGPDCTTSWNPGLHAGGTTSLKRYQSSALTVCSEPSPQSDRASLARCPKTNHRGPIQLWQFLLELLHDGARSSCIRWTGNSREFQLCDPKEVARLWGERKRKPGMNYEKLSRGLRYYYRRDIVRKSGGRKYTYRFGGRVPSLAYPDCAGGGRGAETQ
Particulars: protein: recombinant; tags: N-terminal GST; dsDNA, one strand shown. The essentials:
as §1

The target of assay [17] is ETV1 (Homo sapiens, UniProt P50549 1-477). Particulars: protein: recombinant; tags: N-terminal GST; dsDNA, one strand shown. The gist of the method:
as §1

This note sets out measurements from publication PMC7862700, “An all-to-all approach to the identification of sequence-specific readers for epigenetic DNA modifications on cytosine”.

Sequence of HSF1 (Q00613 whole entry): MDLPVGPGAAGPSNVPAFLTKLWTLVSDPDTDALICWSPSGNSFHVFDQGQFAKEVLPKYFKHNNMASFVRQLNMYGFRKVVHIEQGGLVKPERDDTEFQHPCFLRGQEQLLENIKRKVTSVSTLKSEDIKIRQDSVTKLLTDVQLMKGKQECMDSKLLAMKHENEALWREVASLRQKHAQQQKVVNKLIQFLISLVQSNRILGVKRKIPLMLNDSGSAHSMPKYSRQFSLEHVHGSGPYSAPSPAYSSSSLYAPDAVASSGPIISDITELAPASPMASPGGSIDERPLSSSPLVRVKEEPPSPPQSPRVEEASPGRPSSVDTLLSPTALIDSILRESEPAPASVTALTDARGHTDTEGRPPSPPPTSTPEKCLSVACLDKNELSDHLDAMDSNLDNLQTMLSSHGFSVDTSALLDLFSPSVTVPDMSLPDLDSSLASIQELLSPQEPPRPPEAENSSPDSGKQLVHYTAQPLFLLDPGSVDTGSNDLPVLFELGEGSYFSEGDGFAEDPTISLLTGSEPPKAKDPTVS
Sequence of ETV1 (P50549 whole entry): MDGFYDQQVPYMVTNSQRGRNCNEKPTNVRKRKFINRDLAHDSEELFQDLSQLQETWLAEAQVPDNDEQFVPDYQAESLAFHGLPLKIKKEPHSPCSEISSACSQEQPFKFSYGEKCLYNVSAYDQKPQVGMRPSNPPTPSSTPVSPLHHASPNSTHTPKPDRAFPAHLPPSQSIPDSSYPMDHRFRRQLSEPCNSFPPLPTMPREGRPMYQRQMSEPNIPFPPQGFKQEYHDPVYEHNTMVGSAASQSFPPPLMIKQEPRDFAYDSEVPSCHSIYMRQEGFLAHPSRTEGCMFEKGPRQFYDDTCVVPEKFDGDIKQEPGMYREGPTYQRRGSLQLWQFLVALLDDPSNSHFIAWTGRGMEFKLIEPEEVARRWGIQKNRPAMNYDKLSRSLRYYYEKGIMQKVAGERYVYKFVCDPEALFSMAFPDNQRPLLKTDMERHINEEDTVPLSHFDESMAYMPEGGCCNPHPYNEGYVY
Sequence of SPIB (Q01892 whole entry): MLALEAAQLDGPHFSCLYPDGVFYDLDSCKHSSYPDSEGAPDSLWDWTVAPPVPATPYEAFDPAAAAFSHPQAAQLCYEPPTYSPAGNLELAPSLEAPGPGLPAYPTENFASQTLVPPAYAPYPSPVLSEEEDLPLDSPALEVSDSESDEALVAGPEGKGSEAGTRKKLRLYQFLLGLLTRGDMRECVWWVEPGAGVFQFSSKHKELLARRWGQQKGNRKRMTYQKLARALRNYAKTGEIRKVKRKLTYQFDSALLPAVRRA
Sequence of ELF1 (P32519 whole entry): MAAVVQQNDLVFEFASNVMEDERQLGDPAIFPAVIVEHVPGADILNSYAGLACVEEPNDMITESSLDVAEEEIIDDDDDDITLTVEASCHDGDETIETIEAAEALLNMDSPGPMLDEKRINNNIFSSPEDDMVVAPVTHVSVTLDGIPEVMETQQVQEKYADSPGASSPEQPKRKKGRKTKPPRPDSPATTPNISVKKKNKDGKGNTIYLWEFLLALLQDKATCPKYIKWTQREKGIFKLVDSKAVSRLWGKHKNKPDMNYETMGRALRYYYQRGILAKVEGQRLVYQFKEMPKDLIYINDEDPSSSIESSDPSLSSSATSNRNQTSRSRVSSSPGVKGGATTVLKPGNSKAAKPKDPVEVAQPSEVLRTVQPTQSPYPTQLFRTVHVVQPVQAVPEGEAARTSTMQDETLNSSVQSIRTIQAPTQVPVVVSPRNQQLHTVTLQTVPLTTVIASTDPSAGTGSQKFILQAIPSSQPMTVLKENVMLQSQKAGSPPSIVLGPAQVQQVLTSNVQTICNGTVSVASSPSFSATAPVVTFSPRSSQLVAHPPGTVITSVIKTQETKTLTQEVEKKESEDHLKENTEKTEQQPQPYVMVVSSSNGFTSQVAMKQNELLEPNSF

With TGTAGC, the binding signal in assay [1] is 1.1 fold enrichment (6-mer frequency, TF over GST control); in assay [2], 1.16 fold enrichment (6-mer frequency, TF over GST control); in [3], 1.16 fold enrichment (6-mer frequency, TF over GST control); in assay [4], 1.11 fold enrichment (6-mer frequency, TF over GST control); in assay [5], 1.2 fold enrichment (6-mer frequency, TF over GST control); in assay [6], 1.16 fold enrichment (6-mer frequency, TF over GST control). Further, the binding signal in [7] is 1.17 fold enrichment (6-mer frequency, TF over GST control); in [8], 1.03 fold enrichment (6-mer frequency, TF over GST control); in [9], 1.27 fold enrichment (6-mer frequency, TF over GST control); in [10], 1.17 fold enrichment (6-mer frequency, TF over GST control); in assay [11], 1.24 fold enrichment (6-mer frequency, TF over GST control); in assay [12], 1.02 fold enrichment (6-mer frequency, TF over GST control). In addition, the binding signal was 1.11 fold enrichment (6-mer frequency, TF over GST control) in [13]; 1.26 fold enrichment (6-mer frequency, TF over GST control) in assay [14]; 1.31 fold enrichment (6-mer frequency, TF over GST control) in assay [15]; 1.24 fold enrichment (6-mer frequency, TF over GST control) in [16]; 1.22 fold enrichment (6-mer frequency, TF over GST control) in assay [17].
